Records with an inconclusive call do not appear. Where a call stands in place of a potency, no number is given. Active and inactive are the calls of the source. The call rests on the fitted dose curve; in most records, active means well fitted cell-killing curve with a large enough effect; inconclusive means small, poorly fitted or top-dose-only effect; inactive means flat fitted curve, though single readings scatter.

A short description of the experiment: Cell Viability - LYMP1-003 - Assay at 40 hr (AID 964). Further: nearly all actives have a fitted effect of over 60% in size. The note with it: LYMP1-003 lymphoblastoid viability; series mostly up to 92.2 µM. The source says:
NIH Chemical Genomics Center [NCGC]
NIH Molecular Libraries Screening Centers Network [MLSCN]
National Institutes of Environmental Health Sciences [NIEHS]
National Toxicology Program [NTP]
We have developed a 1536-well cell-based assay for quantitative high throughput screening (qHTS) against a number of cell lines to determine in vitro cytotoxicity of small molecules. This particular assay uses a human lymphoblastoid cell line (LYMP1-003) purchased from Coriell Institute for Medical Research.
NCGC Assay Protocol Summary:
The CellTiter-Glo luminescent cell viability assay (Promega) is a homogeneous method to measure the number of viable cells in culture. The end point readout of this assay is based on quantitation of intracellular ATP, an indicator of metabolic activity, using the luciferase reaction. Luciferase catalyzes the oxidation of beetle Luciferin to oxyluciferin and light in the presence of ATP. The luminescent signal is proportional to amount of ATP present.
Using the CellTiter-Glo luminescent cell viability assay, the amount of cellular ATP was measured in the lymphoblastoid cell line with complete culture medium following compound treatment for 40 hours. The assay was performed in opaque white Kalypsys 1536-well plates. In the screen, tetraoctylammonium bromide was used as positive control. Library compounds were measured for their ability to cause acute toxicity in the cell line, as reflected by a decrease in intracellular ATP levels, in a concentration-dependent manner. […] AC50 values were determined from concentration-response data modeled with the standard Hill equation.
qHTS protocol for CellTiter Glo lymphoblastoid cellular assay
[Step] [Parameter] [Value] [Description]
1. Reagent; 5 uL; 2500 lymphoblastoid cells/well
2. Time; 5 hr; 37 C incubation
4. Controls; 23 nL; Tetraoctylammonium bromide 6.4pM to 92 uM
5. Time; 40 hr; 37 C incubation
6. Reagent; 5 uL; CellTiter Glo reagent
7. Time; 30 min; Room Temperature
8. Detection; Luminescence; Viewlux plate reader
Keywords: cell viability, cytotoxicity, lymphoblastoid cell line, luminescence, NTPHTS, NTPHTS_NCGC, NIEHS, DSSTox, MLSMR, MLSCN, NIH Roadmap, qHTS, NCGC
In the case of `Cc1ccccc1[N+](=O)[O-]`, the Potency entry is “inactive”. Take `O=[N+]([O-])c1ccccc1CCl`: the Potency entry is “inactive”. To `CCOC(=O)CC(SP(=O)(OC)OC)C(=O)OCC` (stereo not given) belongs “inactive”; to `C=CC(=O)OCC(C)C`, “inactive”. The value for `Nc1ncc([N+](=O)[O-])s1` was “inactive”; that for `C[N+](=O)[O-]` was “inactive”. The value for `CC(C)[N+](=O)[O-]` was “inactive”; that for `CCN(N=O)C(N)=O` was “inactive”.

As to `FC(Cl)(Cl)Cl`, the Potency result was “inactive”. The value for `CCSC(=O)N1CCCCCC1` was “inactive”; that for `Nn1cnnc1` was “inactive”; that for `O=S(=O)(Cl)c1ccccc1` was “inactive”. The value for `OCCBr` was “inactive”; that for `CSSC` was “inactive”; that for `Nc1c(Br)cc([N+](=O)[O-])cc1[N+](=O)[O-]` was “inactive”. Take `CCCBr`: the Potency result is “inactive”. In the case of `O=[N+]([O-])c1ccc(Cl)c(Cl)c1Cl`, the Potency entry is “inactive”. As to `c1ccc2c(c1)CCNC2`, the Potency result was “inactive”.

In the case of `C=C(Cl)CCl`, the Potency entry was “inactive”.

`Cc1ccc(N)cc1N`: the Potency result is “inactive”. Regarding `N#CCBr`, the Potency entry was “inactive”.

Consider `c1ccc(Nc2ccc(Nc3ccccc3)cc2)cc1`, for which the Potency result was “inactive”. The value for `CCCCOC(C)=O` was “inactive”. For the molecule `O=C(Cl)OCc1ccccc1`, the Potency entry is “inactive”. On to `O=C(O)C(Br)CBr` (stereo not given), for which the Potency entry is “inactive”. For the molecule `NNC(N)=S`, the Potency result was “inactive”.

In the case of `Nc1ccc(Cc2ccc(N)cc2)cc1`, the Potency result was “inactive”.

Consider `ClC(Cl)(Cl)C(Cl)(Cl)Cl`, for which the Potency result is “inactive”. Take `C=CC(=O)OCC(CC)CCCC` (stereo not given): the Potency result was “inactive”. The value for `CC(Cl)CCl` (stereo not given) was “inactive”; that for `c1ccc(N=NNc2ccccc2)cc1` was “inactive”. To `Nc1ccc(-c2ccccc2)cc1` belongs “inactive”; to `[O-][Cl+2]([O-])O`, “inactive”; to `CCBr`, “inactive”. To `CC(Cl)(Cl)Cl` belongs “inactive”; to `BrCCc1ccccc1`, “inactive”. Regarding `C=CC=O`, the Potency entry was “inactive”. The value for `Oc1cc(Cl)c(Cl)c(Cl)c1Cl` was “inactive”; that for `Cc1ccc2c(C)cccc2c1` was “inactive”; that for `Clc1ccc(C(c2ccccc2Cl)C(Cl)(Cl)Cl)cc1` (stereo not given) was “inactive”.

The record behind these values is PubChem BioAssay (NCATS).
